Laboratory results from PubChem BioAssay (Tox21).
Records with an inconclusive call do not appear. The source made the active and inactive calls. Unless noted, the call rests on the fitted dose curve; in most records, active means well fitted curve in the direction sought with a large enough effect in the repeat runs; inconclusive means weak or mixed curves; inactive means no such curve, though single readings can be large; an effect the other way counts as inactive or inconclusive.

Tests used:
[1] = qHTS assay to identify small molecule agonists of the vitamin D receptor (VDR) signaling pathway - cell viability counter screen (AID 743224); further: series mostly up to about 63 µM; nearly all actives have a fitted effect of over 50% in size
Summary of the method: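 Here cell health was gauged by luminescent ATP detection (CellTiter-Glo, 30 min RT) in VDR-bla cells that had been incubated with test compounds for 16 h at 37C and 5% CO2.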

[2] = qHTS assay to identify small molecule antagonists of the vitamin D receptor (VDR) signaling pathway - cell viability counter screen (AID 743225); further: nearly all actives have a fitted effect of over 50% in size
Summary of the method: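 Compounds were pinned onto VDR-bla HEK 293T cells together with 1-alpha,25-dihydroxyvitamin D3 at 3 nM final. After 16 h at 37C and 5% CO2 plus the reporter readout, cell viability was measured by CellTiter-Glo luminescence (30 min, room temperature).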

[3] = qHTS assay to identify small molecule agonists of the NFkB signaling pathway (AID 1159509; active means well fitted curve in the direction sought with a large enough effect in the signal ratio in the repeat runs, not every such curve was filed as active; the % refers to the signal ratio; further: series mostly up to about 61 µM)
Summary of the method: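 ME-180 NFkB-bla, 2,000 cells/well, overnight plating; cpd pinned in DMSO, 5 h 37 C; B/G FRET substrate 1.5 h RT; ex 405, em 460/530 nm.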

[4] = qHTS assay to identify small molecule agonists of the NFkB signaling pathway - cell viability counter screen (AID 1159515; calls by dose curve; further: series mostly up to about 61 µM; nearly all actives have a fitted effect of over 55% in size)
Summary of the method: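 5 hr compound treatment of NFkB-bla ME-180 cells (2,000/well, seeded overnight beforehand), followed by reporter substrate for 1.5 hr. CellTiter-Glo added afterward; luminescence after 30 min RT.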

[5] = qHTS assay to identify small molecule agonists of the endoplasmic reticulum stress response signaling pathway (AID 1159516; active means well fitted activation curve with a large enough effect in the signal ratio in the repeat runs, not every such curve was filed as active; the % refers to the signal ratio)
Summary of the method: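 Reporter HeLa cells (ESRE-beta-lactamase) underwent 5 hr compound incubation at 37 C and 5% CO2 in quantitative HTS format. Detection followed 2 hr of FRET substrate loading at room temperature.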

[6] = qHTS assay to identify small molecule agonists of the endoplasmic reticulum stress response signaling pathway - cell viability counter screen (AID 1159517; calls by dose curve;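 further: HeLa cells carrying an ER stress response element beta-lactamase reporter; series mostly up to about 61 µM; nearly all actives have a fitted effect of over 50% in size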)
Summary of the method: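 ESRE-bla HeLa cells, 1,500 per well, seeded overnight then treated with compounds for 5 hr at 37 C. After the beta-lactamase read, viability in the same wells is measured by CellTiter-Glo luminescence after 30 min at room temperature.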

[7] = qHTS assay to identify small molecule antagonists of the retinoid-related orphan receptor gamma (ROR-gamma) signaling pathway - cell viability counter screen (AID 1159520); further: nearly all actives have a fitted effect of over 50% in size
Summary of the method: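 Tet-on ROR gamma CHO cells were given compounds for 2 hr, then doxycycline hyclate at 1 uM final, and incubated 16 hr at 37 C. Viability was measured as ATP content by CellTiter-Glo luminescence.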

[8] = qHTS assay to identify small molecule agonists of the AP-1 signaling pathway - cell viability counter screen (AID 1159525; calls by dose curve; further: nearly all actives have a fitted effect of over 55% in size)
Summary of the method: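 AP-1-bla ME-180 cells in Opti-MEM with 0.5% dialyzed FBS, compound exposure 5 h at 37 C in 15-point titration. Viability read in the same wells as ATP content by CellTiter-Glo luminescence, normalised to tetra-n-octylammonium bromide and DMSO controls.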

[9] = qHTS assay to identify small molecule agonists of the AP-1 signaling pathway (AID 1159526; calls by dose curve)
[10] = qHTS assay to identify small molecule agonists of the RXR signaling pathway - cell viability counter screen (AID 1159529)
Summary of the method: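 Compounds dissolved in DMSO were pinned onto HEK 293T cells carrying a beta-lactamase reporter under RXR-alpha control and incubated 16 hr. Cytotoxicity was then quantified by CellTiter-Glo luminescence.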

[11] = qHTS assay to identify small molecule antagonists of the retinoid acid receptor (RAR) signaling pathway - cell viability counter screen (AID 1159551); further: nearly all actives have a fitted effect of over 35% in size
Summary of the method: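 Seed C3RL4 cells; next day add compound, then retinol to 1 uM final; incubate 6 h at 37 C; add CellTiter-Glo; read luminescence after 30 min at RT.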

[12] = biological target: Retinoic acid receptor RXR-alpha (Homo sapiens) (UniProt P19793); test: qHTS assay to identify small molecule agonists of the RXR signaling pathway (AID 1159527; calls by dose curve; further: nearly all actives have a fitted effect of over 35% in size)
Chain of Retinoic acid receptor RXR-alpha (Homo sapiens) (P19793 whole entry, looked up): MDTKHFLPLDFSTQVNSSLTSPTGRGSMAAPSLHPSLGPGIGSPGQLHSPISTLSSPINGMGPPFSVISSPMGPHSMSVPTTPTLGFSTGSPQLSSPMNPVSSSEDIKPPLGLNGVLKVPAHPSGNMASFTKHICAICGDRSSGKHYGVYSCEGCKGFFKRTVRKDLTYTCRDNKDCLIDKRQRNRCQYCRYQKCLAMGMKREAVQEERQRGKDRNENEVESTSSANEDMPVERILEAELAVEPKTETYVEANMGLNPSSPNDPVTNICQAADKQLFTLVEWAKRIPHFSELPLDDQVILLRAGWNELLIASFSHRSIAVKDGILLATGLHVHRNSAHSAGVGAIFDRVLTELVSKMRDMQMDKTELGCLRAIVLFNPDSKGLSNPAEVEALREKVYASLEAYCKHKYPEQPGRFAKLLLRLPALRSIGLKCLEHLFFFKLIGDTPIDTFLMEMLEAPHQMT
Summary of the method: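 Using 9-cis retinoic acid as the reference agonist, chemicals were tested in HEK 293T cells […] for 16 hr; substrate loading lasted 2 hr at room temperature.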

[13] = qHTS assay to identify small molecule agonists of the estrogen related receptor (ERR) signaling pathway (AID 1224820)
Summary of the method: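 Cells: ERR line from NTP, 2,000/well. Pre-incubation 6 h, 37 C/5% CO2. Compound (DMSO) pin transfer, 18 h 37 C. One-Glo, 30 min RT, luminescence.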

[14] = qHTS assay to identify small molecule antagonists of the estrogen related receptor signaling pathway with the pleiotropic PPARgamma coactivator (PGC) cell viability counter screen (AID 1224822; further: series mostly up to about 46 µM)
Summary of the method: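 Compounds in DMSO, with positive and negative controls, were applied to PGC/ERR cells (2,000/well) and left 17.5 h at 37 C before CellTiter-Fluor detection.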

[15] = qHTS assay to identify small molecule antagonists of the retinoic acid receptor (RAR) signaling pathway (AID 1159552; further: nearly all actives have a fitted effect of over 50% in size)
Summary of the method: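 Test chemicals and DMSO controls were pin-transferred onto C3RL4 cells a day after seeding; retinol (1 uM final) followed at once. Luminescent reporter output was quantified after 6 hr of co-incubation and 30 min with detection reagent.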

[16] = qHTS assay to identify small molecule agonists of the retinoic acid receptor (RAR) signaling pathway (AID 1159553)
Summary of the method: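 Activation of retinol signaling was monitored via a RARE luciferase reporter in C3RL4 cells. After 6 hr compound treatment at 37 C, detection reagent was added for 30 min at room temperature before luminescence reading.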

[17] = biological target: Nuclear receptor ROR-gamma (Homo sapiens) (UniProt P51449); test: qHTS assay to identify small molecule antagonists of the retinoid-related orphan receptor gamma (ROR-gamma) signaling pathway (AID 1159521)
Summary of the method: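 Test compounds were applied to Tet-on RORγ CHO cells 2 h ahead of doxycycline hyclate (1 uM final). Luciferase reporter activity was quantified by luminescence after 16 h at 37 C and 5% CO2.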

[18] = qHTS assay to identify small molecule antagonists of the estrogen related receptor (ERR) signaling pathway - cell viability counter screen (AID 1224818);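 further: series mostly up to about 46 µM; viability measured after 17.5 h of compound exposure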
Summary of the method: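 In the same ERR cell assay, compound-treated wells (17.5 h, 37 C) were multiplexed with a fluorogenic viability reagent, CellTiter-Fluor, read after 30 min to flag cytotoxic substances.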

Measured: Potency

Clc1ccc(Cl)c(Cl)c1Cl
not listed: [12] | [13] | [14] | [15] | [16] | [17] | [18]
inactive: all other assays above

CS(=O)(=O)Nc1ccc([N+](=O)[O-])cc1Oc1ccccc1
not listed: [15] | [16] | [17] | [18]
inactive: all other assays above

CNC[C@H](O)[C@@H](O)[C@H](O)[C@H](O)CO
not listed: [13] | [14] | [17] | [18]
inactive: all other assays above

Clc1cc(Cl)c(Cl)cc1Cl
not listed: [7] | [13] | [14] | [18]
inactive: all other assays above

CS(=O)(=O)c1ccc([C@@H](O)[C@@H](CO)NC(=O)C(Cl)Cl)cc1
not listed: [13] | [14] | [15] | [16] | [17] | [18]
inactive: all other assays above

CCC(C)C=O (centres undefined)
not listed: [7] | [13] | [14] | [18]
inactive: all other assays above

CCCCC(CC)COC(=O)CCCCCCCC(=O)OCC(CC)CCCC (centres undefined)
not listed: [13] | [14] | [15] | [16] | [17] | [18]
inactive: all other assays above

CC1=C(CC(=O)O)c2cc(F)ccc2/C1=C\c1ccc(S(C)=O)cc1 (centres undefined)
not listed: [12] | [13] | [15] | [16] | [17]
inactive: all other assays above

C[C@@H]1O[C@@H](OC[C@H]2O[C@@H](Oc3c(-c4ccc(O)c(O)c4)oc4cc(O)cc(O)c4c3=O)[C@H](O)[C@@H](O)[C@@H]2O)[C@H](O)[C@H](O)[C@H]1O
not listed: [7] | [13] | [14] | [18]
inactive: all other assays above

C/C=C(C)/C=C/C=C(C)C
not listed: [9] | [13] | [14] | [15] | [16] | [17] | [18]
inactive: all other assays above
